Reference: paper PMC7862700, “An all-to-all approach to the identification of sequence-specific readers for epigenetic DNA modifications on cytosine”

Experiments:
Experiment in all cases: DAPPL (digital affinity profiling via proximity ligation, sequencing); 10 mM Tris-HCl pH 7.5, 50 mM NaCl, 1 mM DTT, 4% glycerol, room temperature, 30 min; GST-TFs on glutathione beads, 16-mer random dsDNA library, 0.1% formaldehyde crosslink after washing; high values mean tight binding
FEV = target: T1, FEV (Homo sapiens, UniProt Q99581 1-238); settings: protein: recombinant; tags: N-terminal GST; dsDNA, one strand shown
T1 sequence: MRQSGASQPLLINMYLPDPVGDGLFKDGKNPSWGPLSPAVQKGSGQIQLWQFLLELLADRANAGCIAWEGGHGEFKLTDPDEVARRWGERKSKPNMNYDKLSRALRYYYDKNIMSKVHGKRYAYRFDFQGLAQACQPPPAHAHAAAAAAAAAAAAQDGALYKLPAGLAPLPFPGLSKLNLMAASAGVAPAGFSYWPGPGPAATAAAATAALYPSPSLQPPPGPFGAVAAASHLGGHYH
How it was run: (§1)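 Beads coated with glutathione captured GST-fused human transcription factors that had been expressed in yeast, and the factors were then given DNA barcodes and pooled with a tag-only sample. The pools were incubated with 200 nmole of a random double-stranded 16-mer DNA library in Tris/NaCl/DTT/glycerol buffer for 30 min at room temperature, washed, crosslinked with 0.1% formaldehyde and proximity-ligated with BsaI/T4 ligase at 37 °C for 1 h. PCR amplification and Illumina NextSeq500 sequencing came last. Binding signal is each hexamer's read frequency for a factor divided by its frequency for the tag-only sample.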

ETV5 = ETV5 (Homo sapiens, UniProt P41161 1-510); settings: protein: recombinant; tags: N-terminal GST; dsDNA, one strand shown
How it was run: as §1

HSF1 = HSF1 (Homo sapiens, UniProt Q00613 1-529); settings: protein: recombinant; tags: N-terminal GST; chain copies: 3; dsDNA, one strand shown
How it was run: as §1

SPIC = target: T2, SPIC (Homo sapiens, UniProt Q8N5J4 1-248); settings: protein: recombinant; tags: N-terminal GST; dsDNA, one strand shown
T2 sequence: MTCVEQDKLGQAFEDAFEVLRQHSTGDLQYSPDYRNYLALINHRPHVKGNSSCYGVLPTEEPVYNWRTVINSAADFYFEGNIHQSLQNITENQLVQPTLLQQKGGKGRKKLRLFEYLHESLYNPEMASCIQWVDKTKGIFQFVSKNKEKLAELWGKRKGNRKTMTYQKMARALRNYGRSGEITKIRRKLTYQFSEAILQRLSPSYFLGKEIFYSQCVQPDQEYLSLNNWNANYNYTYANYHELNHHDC
How it was run: as §1

ELF4 = ELF4 (Homo sapiens, UniProt Q99607 1-663); settings: protein: recombinant; tags: N-terminal GST; dsDNA, one strand shown
How it was run: as §1

ELK4 = target: T3, ELK4 (Homo sapiens, UniProt P28324-2 1-405); settings: protein: recombinant; tags: N-terminal GST; dsDNA, one strand shown
T3 sequence: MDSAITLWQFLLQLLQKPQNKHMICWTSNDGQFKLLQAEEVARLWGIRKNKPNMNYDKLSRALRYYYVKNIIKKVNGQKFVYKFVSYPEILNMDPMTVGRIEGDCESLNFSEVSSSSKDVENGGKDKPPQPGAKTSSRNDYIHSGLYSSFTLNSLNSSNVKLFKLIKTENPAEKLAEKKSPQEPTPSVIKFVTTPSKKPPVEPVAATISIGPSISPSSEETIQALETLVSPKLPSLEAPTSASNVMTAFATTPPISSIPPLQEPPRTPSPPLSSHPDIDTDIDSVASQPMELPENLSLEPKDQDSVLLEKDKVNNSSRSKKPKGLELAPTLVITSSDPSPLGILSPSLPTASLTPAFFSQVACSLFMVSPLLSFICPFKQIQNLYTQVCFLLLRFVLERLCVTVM
How it was run: as §1

ETV2 = target: T4, ETV2 (Homo sapiens, UniProt O00321 1-342); settings: protein: recombinant; tags: N-terminal GST; dsDNA, one strand shown
T4 sequence: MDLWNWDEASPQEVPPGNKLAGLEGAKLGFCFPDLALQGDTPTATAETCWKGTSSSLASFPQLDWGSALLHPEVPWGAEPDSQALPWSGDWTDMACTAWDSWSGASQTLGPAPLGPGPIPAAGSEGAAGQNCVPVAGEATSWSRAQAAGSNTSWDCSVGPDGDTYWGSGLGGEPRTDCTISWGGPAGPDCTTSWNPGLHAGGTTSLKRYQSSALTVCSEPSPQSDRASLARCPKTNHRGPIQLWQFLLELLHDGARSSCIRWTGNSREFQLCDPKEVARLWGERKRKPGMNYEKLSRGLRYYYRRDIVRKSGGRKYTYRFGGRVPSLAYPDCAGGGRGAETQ
How it was run: as §1

ELF3 = target: T5, ELF3 (Homo sapiens, UniProt P78545 1-371); settings: protein: recombinant; tags: N-terminal GST; dsDNA, one strand shown
T5 sequence: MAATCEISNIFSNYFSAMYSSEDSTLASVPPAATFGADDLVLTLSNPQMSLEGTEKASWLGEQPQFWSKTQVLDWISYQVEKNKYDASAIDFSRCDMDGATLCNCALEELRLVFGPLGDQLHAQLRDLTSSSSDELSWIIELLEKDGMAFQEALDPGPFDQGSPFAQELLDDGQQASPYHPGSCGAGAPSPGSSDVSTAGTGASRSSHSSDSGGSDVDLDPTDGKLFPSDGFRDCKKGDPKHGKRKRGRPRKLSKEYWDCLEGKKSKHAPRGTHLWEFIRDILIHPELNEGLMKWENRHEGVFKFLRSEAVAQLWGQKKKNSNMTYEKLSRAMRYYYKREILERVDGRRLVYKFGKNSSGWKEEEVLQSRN
How it was run: as §1

CRX = CRX (Homo sapiens, UniProt O43186 1-299); settings: protein: recombinant; tags: N-terminal GST; dsDNA, one strand shown
How it was run: as §1

ETV1 = ETV1 (Homo sapiens, UniProt P50549 1-477); settings: protein: recombinant; tags: N-terminal GST; dsDNA, one strand shown
How it was run: as §1

ERF = target: T6, ERF (Homo sapiens, UniProt P50548 1-548); settings: protein: recombinant; tags: N-terminal GST; dsDNA, one strand shown
T6 sequence: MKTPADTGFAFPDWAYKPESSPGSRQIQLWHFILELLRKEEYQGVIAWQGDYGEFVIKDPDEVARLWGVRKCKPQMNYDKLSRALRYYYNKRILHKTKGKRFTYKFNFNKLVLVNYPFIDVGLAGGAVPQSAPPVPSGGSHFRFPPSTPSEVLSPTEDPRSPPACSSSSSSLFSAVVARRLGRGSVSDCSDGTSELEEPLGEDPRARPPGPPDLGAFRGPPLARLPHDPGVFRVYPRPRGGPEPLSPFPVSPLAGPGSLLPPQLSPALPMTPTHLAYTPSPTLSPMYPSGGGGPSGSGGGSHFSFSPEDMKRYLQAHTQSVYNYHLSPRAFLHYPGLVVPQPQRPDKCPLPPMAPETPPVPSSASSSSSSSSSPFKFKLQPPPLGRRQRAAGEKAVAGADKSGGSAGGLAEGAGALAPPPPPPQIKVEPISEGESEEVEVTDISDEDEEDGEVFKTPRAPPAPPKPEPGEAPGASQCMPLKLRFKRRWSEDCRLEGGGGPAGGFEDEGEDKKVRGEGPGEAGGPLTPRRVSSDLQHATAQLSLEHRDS
How it was run: as §1

ETV3L = target: T7, ETV3L (Homo sapiens, UniProt Q6ZN32 1-361); settings: protein: recombinant; tags: N-terminal GST; dsDNA, one strand shown
T7 sequence: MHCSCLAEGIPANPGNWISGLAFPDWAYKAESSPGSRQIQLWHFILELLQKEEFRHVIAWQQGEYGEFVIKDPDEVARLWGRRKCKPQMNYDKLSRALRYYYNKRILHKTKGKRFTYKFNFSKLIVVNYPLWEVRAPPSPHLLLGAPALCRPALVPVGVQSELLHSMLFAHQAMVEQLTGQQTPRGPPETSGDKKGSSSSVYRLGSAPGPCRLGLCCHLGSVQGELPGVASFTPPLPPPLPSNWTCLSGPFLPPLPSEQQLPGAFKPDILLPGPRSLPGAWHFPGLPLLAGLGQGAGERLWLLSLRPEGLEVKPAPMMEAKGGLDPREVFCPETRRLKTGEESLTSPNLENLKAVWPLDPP
How it was run: as §1

ETS2 = target: T8, ETS2 (Homo sapiens, UniProt P15036 1-469); settings: protein: recombinant; tags: N-terminal GST; dsDNA, one strand shown
T8 sequence: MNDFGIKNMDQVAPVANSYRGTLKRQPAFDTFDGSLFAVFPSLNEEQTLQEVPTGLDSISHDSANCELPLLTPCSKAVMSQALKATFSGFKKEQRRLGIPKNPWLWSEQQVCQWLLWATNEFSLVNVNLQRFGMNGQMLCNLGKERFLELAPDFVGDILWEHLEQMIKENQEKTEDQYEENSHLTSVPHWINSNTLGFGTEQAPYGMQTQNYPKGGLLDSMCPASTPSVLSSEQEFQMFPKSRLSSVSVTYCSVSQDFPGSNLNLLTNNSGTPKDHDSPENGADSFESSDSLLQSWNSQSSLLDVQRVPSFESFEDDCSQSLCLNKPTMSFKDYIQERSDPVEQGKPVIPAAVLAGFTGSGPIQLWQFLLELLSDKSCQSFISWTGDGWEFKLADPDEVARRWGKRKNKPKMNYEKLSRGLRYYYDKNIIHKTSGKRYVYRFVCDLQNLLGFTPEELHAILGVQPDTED
How it was run: as §1

SPDEF = target: T9, SPDEF (Homo sapiens, UniProt O95238 1-335); settings: protein: recombinant; tags: N-terminal GST; dsDNA, one strand shown
T9 sequence: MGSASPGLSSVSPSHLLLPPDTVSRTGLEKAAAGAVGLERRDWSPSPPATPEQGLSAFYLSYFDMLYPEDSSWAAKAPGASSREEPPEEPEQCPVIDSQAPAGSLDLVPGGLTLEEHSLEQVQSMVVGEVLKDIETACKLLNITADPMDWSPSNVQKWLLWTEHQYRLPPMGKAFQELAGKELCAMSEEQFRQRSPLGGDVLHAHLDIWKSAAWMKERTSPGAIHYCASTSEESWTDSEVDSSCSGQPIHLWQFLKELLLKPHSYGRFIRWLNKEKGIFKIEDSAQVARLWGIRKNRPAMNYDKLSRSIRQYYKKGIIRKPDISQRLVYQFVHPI
How it was run: as §1

ETV7 = target: T10, ETV7 (Homo sapiens, UniProt Q9Y603 1-341); settings: protein: recombinant; tags: N-terminal GST; dsDNA, one strand shown
T10 sequence: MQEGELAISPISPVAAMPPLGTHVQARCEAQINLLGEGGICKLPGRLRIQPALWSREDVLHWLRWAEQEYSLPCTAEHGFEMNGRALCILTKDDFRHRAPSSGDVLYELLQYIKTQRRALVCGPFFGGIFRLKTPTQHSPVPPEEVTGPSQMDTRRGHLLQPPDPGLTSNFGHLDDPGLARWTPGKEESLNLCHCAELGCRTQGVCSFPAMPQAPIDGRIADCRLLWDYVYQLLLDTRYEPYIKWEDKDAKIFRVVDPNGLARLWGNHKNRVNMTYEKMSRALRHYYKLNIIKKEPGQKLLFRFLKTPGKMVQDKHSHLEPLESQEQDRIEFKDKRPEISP
How it was run: as §1

ELF5 = target: T11, ELF5 (Homo sapiens, UniProt Q9UKW6-2 1-255); settings: protein: recombinant; tags: N-terminal GST; dsDNA, one strand shown
T11 sequence: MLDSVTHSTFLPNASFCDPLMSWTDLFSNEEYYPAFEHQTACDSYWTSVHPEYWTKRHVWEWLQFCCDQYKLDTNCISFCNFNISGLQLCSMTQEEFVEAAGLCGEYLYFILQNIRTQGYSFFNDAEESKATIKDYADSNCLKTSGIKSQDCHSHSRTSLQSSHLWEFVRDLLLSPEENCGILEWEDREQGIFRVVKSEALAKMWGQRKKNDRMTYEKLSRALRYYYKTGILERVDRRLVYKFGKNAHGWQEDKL
How it was run: as §1

ETV3 = target: T12, ETV3 (Homo sapiens, UniProt P41162-2 1-143); settings: protein: recombinant; tags: N-terminal GST; dsDNA, one strand shown
T12 sequence: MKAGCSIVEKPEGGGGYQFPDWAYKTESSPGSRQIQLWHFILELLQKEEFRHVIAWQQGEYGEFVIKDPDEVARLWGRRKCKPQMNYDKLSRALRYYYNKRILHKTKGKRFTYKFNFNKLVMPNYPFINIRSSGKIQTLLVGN
How it was run: as §1

ETV6 = ETV6 (Homo sapiens, UniProt P41212 1-452); settings: protein: recombinant; tags: N-terminal GST; dsDNA, one strand shown
How it was run: as §1

CRX, sequence (O43186 whole entry): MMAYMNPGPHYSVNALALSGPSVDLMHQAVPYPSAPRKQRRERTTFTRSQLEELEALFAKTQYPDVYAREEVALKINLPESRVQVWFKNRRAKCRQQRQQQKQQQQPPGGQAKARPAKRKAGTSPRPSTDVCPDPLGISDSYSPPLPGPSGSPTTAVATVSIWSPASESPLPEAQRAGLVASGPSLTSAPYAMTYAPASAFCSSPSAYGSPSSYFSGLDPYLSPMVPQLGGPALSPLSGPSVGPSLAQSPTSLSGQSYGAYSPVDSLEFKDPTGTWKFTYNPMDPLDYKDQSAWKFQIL
HSF1, sequence (Q00613 whole entry): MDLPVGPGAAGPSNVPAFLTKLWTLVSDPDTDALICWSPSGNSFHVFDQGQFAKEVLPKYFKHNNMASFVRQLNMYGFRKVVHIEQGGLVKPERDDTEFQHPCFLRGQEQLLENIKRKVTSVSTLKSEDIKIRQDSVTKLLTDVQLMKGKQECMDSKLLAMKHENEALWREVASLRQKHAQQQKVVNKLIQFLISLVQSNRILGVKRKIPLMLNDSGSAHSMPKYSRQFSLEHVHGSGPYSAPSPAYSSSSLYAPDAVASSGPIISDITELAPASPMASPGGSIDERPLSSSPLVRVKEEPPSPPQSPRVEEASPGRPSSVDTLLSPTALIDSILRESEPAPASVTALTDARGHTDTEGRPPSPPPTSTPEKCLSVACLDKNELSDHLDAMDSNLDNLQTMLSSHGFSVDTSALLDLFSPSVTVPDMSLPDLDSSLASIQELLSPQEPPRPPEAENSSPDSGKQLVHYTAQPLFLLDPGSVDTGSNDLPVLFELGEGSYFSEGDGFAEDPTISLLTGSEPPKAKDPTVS
ELF4, sequence (Q99607 whole entry): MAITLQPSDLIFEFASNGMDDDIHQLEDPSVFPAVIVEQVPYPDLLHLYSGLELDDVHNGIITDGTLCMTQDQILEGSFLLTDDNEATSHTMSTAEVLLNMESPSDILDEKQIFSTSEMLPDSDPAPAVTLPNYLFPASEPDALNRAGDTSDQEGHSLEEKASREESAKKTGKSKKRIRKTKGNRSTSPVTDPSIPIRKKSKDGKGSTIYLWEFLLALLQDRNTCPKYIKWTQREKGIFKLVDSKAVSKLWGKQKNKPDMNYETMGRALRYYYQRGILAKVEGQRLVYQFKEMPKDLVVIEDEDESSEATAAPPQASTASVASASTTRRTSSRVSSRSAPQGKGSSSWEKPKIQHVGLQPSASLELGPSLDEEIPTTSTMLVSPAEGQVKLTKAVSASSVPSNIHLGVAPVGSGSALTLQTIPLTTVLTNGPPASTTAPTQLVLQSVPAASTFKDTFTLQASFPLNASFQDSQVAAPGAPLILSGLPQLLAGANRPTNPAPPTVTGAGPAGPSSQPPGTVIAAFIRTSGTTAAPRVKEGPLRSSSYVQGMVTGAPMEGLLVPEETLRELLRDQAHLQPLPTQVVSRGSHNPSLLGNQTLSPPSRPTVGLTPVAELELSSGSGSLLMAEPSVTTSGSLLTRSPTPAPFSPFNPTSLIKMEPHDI
ETV1, sequence (P50549 whole entry): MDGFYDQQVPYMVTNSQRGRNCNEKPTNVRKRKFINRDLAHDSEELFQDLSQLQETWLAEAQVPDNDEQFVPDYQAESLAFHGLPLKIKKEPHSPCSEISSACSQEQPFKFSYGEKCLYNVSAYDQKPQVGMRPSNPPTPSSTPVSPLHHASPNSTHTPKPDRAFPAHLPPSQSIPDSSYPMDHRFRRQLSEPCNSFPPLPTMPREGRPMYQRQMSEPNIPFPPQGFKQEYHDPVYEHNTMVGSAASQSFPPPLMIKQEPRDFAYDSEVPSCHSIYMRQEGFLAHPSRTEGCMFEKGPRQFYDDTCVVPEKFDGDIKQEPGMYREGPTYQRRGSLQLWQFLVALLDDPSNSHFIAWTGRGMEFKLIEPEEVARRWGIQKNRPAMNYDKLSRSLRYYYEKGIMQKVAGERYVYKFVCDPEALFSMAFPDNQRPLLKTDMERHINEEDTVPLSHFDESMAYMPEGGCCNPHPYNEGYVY
ETV5, sequence (P41161 whole entry): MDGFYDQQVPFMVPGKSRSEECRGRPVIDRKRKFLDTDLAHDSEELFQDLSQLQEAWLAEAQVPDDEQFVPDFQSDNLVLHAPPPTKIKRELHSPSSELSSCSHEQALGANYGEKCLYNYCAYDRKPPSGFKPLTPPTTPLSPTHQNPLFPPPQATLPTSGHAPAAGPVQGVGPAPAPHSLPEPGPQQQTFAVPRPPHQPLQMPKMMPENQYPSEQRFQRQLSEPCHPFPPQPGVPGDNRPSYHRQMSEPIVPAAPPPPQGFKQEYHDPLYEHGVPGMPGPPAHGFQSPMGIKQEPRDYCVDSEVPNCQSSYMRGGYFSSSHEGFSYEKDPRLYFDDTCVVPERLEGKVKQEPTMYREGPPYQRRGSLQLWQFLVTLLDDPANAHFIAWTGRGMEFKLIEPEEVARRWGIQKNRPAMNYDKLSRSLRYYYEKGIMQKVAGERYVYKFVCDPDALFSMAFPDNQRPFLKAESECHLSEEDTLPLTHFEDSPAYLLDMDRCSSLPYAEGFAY
ETV6, sequence (P41212 whole entry): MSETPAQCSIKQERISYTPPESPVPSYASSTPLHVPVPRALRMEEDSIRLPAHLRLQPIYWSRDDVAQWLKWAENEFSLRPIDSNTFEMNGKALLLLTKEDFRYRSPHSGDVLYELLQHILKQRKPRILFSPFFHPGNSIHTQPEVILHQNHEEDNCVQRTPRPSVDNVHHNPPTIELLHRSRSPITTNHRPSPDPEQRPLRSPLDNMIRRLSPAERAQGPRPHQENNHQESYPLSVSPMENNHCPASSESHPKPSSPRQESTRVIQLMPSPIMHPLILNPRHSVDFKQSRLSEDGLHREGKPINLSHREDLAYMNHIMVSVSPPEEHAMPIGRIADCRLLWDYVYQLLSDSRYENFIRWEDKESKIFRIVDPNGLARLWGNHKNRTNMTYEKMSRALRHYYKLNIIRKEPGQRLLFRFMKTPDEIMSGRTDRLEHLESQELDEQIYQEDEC

For AAAGAA, which binding signal (FEV) is on record?
The binding signal was 1.23 fold enrichment (6-mer frequency, TF over GST control).

And the binding signal (ETV5)?
The binding signal was 1.22 fold enrichment (6-mer frequency, TF over GST control).

And the binding signal (HSF1)?
Its binding signal is 1.99 fold enrichment (6-mer frequency, TF over GST control).

What about the binding signal (SPIC) of the same sequence?
Its binding signal is 1.17 fold enrichment (6-mer frequency, TF over GST control).

And the binding signal (ELF4)?
The binding signal was 1.29 fold enrichment (6-mer frequency, TF over GST control).

What about the binding signal (ELK4) of the same sequence?
Its binding signal is 1.32 fold enrichment (6-mer frequency, TF over GST control).

And the binding signal (ETV2)?
Its binding signal is 1.25 fold enrichment (6-mer frequency, TF over GST control).

And the binding signal (ELF3)?
Its binding signal is 1.29 fold enrichment (6-mer frequency, TF over GST control).

And the binding signal (CRX)?
Its binding signal is 1.48 fold enrichment (6-mer frequency, TF over GST control).

And the binding signal (ETV1)?
The binding signal was 1.29 fold enrichment (6-mer frequency, TF over GST control).

What about the binding signal (ERF) of the same sequence?
The binding signal was 1.27 fold enrichment (6-mer frequency, TF over GST control).

And the binding signal (ETV3L)?
The binding signal was 1.19 fold enrichment (6-mer frequency, TF over GST control).

And the binding signal (ETS2)?
The binding signal was 1.26 fold enrichment (6-mer frequency, TF over GST control).

What about the binding signal (SPDEF) of the same sequence?
The binding signal was 1.18 fold enrichment (6-mer frequency, TF over GST control).

And the binding signal (ETV7)?
Its binding signal is 1.36 fold enrichment (6-mer frequency, TF over GST control).

What about the binding signal (ELF5) of the same sequence?
Its binding signal is 1.23 fold enrichment (6-mer frequency, TF over GST control).

And the binding signal (ETV3)?
The binding signal was 1.2 fold enrichment (6-mer frequency, TF over GST control).

And the binding signal (ETV6)?
Its binding signal is 1.3 fold enrichment (6-mer frequency, TF over GST control).
